Assay outcomes from PubChem BioAssay.
A selection: hits, their analogues and other compounds. The true share with any hit is near 5.2%.
Tau fluor counter: counter-screen for tau fibril formation inhibitors; AID 1463; Potency, µM (series often up to 57.7 µM); 280,000 compounds, 0.93% hits; tau K18 P301L Alexa594 fluorescence, heparin fibrillization; further: nearly all actives have a fitted effect of over 55% in size
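Human tau K18 P301L (15 uM unlabeled, 0.24 uM Alexa 594-labeled) in 100 mM sodium acetate pH 7 with 20 uM heparin, 6 hr at 37 C. ThT 30 uM added, 1 hr ambient; Alexa 594 FP and total fluorescence read at 555/632 nm.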
Tau fibril FP: tau fibrillization inhibition (FP); AID 1468; 280,000 compounds, 0.39% hits; K18 P301L tau heparin fibrillization, Alexa594 FP, 6 h; Potency, µM (doses to about 57.7 µM), hits mostly inhibitors; further: nearly all actives have a fitted effect of over 55% in size
Target sequence (P10636 561-689 P618L limits assumed): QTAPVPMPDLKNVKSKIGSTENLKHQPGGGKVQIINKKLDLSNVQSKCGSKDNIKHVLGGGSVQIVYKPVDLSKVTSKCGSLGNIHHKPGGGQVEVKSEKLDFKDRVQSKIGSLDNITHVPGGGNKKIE
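Read-out: fluorescence polarization of Alexa 594-labeled tau (0.24 uM), 555 nm excitation, 632 nm emission. Mixtures held 15 uM unlabeled K18 P301L, compound and 20 uM heparin, pH 7 acetate buffer, incubated 6 hr at 37 C.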
Sfp PPTase inh: Sfp phosphopantetheinyl transferase inhibition | Biochemical Sfp PPTase activity, qHTS | 310,000 compounds, 3.5% hits | Potency, µM, most hits filed as inhibitors | AID 1490;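 further: the enzyme is Sfp with the accession as filed and its product quenches rhodamine fluorescence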
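After 15 min at room temperature with compound, 15 nM Sfp received 5 uM rhodamine-CoA plus 12.5 uM BHQ-2-ybbR (50 mM Hepes pH 7.6, 10 mM MgCl2). Rate came from the fluorescence difference over 30 min, ex 525/em 598 nm.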
Coupling enz: inhibits coupling enzyme system, counter-screen for aldolase hits; coupling enzyme system counterscreen, AmpLite Red fluorescence; activity change, negative = inhibition, % at 58.2 µM, hits read low; 290,000 compounds, 0.67% hits; in the data active means activity change below about -30%
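Coupling enzymes only (glyceraldehyde-3-phosphate) + compound, at 57.5 uM final, 10 min RT; add substrate/coupling/AmpLite Red mix, 20 min RT; fluorescence ex 525/em 598 nm. Actives flag coupling-system interference.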
Tau fibril ThT: inhibitors of human tau fibril formation, thioflavin T binding. P10636. recombinant tau K18 P301L (four-repeat tau fragment), heparin-induced fibrillization, ThT fluorescence. Potency, µM (highest dose often 57.4 µM), hits mostly inhibitors. 270,000 compounds, 2.1% hits; further: nearly all actives have a fitted effect of over 55% in size
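Heparin-induced fibrillization of the P301L-mutant K18 repeat-domain fragment of human tau was followed by ThT binding in quantitative high-throughput format.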
Each line names hits and unclear results; the compound was inactive in the other large screens; [ ] = another dose, or the depositor's remark. Unless noted, the call rests on the fitted dose curve; in most records, active means well fitted curve in the direction sought with a large enough effect; inconclusive means small, poorly fitted or top-dose-only effect, or another doubt; inactive means no such curve, though single readings can be large; an effect the other way counts as inactive or inconclusive.

Cc1cccc(C)c1N=C1NN=C(c2ccccc2F)CS1	Tau fibril ThT inconclusive
COc1cc(/C=N/NC(=O)c2cccc(NC(=O)c3ccccc3C)c2)ccc1O	none (no result: Tau fluor counter, Tau fibril FP, Tau fibril ThT)
COC(=O)CN1C(=O)[C@@H]2[C@H](C1=O)[C@@H]1CC(C(=O)OC)=C[C@@H](C(=O)OC)C3C1=C(C(=O)C31CCCCC1)[C@@H]2C (stereo not given in full)	none (no result: Tau fluor counter, Tau fibril FP, Tau fibril ThT)
Cc1nnc(N/N=C/c2ccc(-c3ccc(Br)cc3)o2)n1N	Tau fluor counter inconclusive, Sfp PPTase inh 56µM, Tau fibril ThT 7.9µM
COc1ccc(NC(=O)Nc2ccc(F)cc2)c(C)c1	none
NC[C@](O)(CS(=O)(=O)O)c1ccc(Cl)cc1	none
Cc1nc(CC(=O)Nc2ccc(C(N)=O)cc2)cs1	none (no result: Sfp PPTase inh, Coupling enz)
CCCCCCNC(=O)Nc1ccc(S(=O)(=O)Nc2ccc(CCNC[C@H](O)COc3ccc(O)cc3)cc2)cc1	Tau fluor counter 13µM[quencher], Tau fibril FP inconclusive, Sfp PPTase inh 25µM, Tau fibril ThT inconclusive
O=C(CSc1cccc2cccnc12)N/N=C/c1cccc(O)c1	Tau fibril ThT inconclusive
CCCc1nc(SCC(=O)c2ccc(OC)cc2)c2ccccc2n1	Sfp PPTase inh 79µM, Tau fibril ThT inconclusive
COC(C(C)/C=C/CC(=O)OCCCc1ccccc1)C1CCCCC1 (stereo not given)	none
Brc1cc2[nH]cnc2c2ccccc12	Tau fluor counter inconclusive, Sfp PPTase inh inconclusive, Coupling enz -39.2, Tau fibril ThT inconclusive
CCOC(=O)N1CCc2c(sc(NC(=O)CN3CCOCC3)c2C#N)C1	none
C=CCN1CCN(C(c2ccc(OC)c(OC)c2)c2nnnn2C(C)(C)C)CC1 (stereo not given)	Sfp PPTase inh 79µM, Coupling enz -72
Cc1ccc(NC(=S)Nc2cc(C(=O)O)ccc2N2CC3CC(C2)c2cccc(=O)n2C3)cc1C (stereo not given)	Sfp PPTase inh 56µM
O=C(/C=C/c1ccco1)c1cccnc1	Sfp PPTase inh 50.1µM (no result: Tau fluor counter, Tau fibril FP, Tau fibril ThT)
O=C(Cc1ccccc1[N+](=O)[O-])NCc1ccco1	Sfp PPTase inh 50.1µM
CCS(=O)(=O)N1CCc2cc(C(=O)NC(C)c3ccccc3)ccc21 (stereo not given)	none (no result: Sfp PPTase inh, Coupling enz)
O=C1C=C(Nc2ccccc2O)c2ccccc2C1=O	Tau fluor counter inconclusive, Sfp PPTase inh inconclusive, Coupling enz -60, Tau fibril ThT inconclusive
O=C(/C=C/c1ccco1)Nc1ccc(N2CCCC2)cc1	Tau fibril ThT 2.24µM
CCc1nnc2n1N=C(c1ccc(Br)cc1)CS2	none (no result: Tau fluor counter, Tau fibril FP, Tau fibril ThT)
Cc1cccc(CSc2nnc(-c3ccco3)o2)c1	Sfp PPTase inh 28µM
COc1ccc(Br)cc1CNC(=O)CN1C(=O)c2cccnc2Oc2ccc(C)cc21	none (no result: Sfp PPTase inh, Coupling enz)
O=C(Cc1cc(=O)[nH][nH]1)N/N=C/c1c(Cl)cccc1Cl	Tau fluor counter inconclusive, Sfp PPTase inh 50µM, Tau fibril ThT inconclusive
O=C(NCc1ccco1)c1cccs1	none
CCOc1ccc(-c2nc(Cn3c(=O)cc(-c4ccccc4)c4c(C)nn(C)c43)c(C)o2)cc1	none (no result: Sfp PPTase inh, Coupling enz)
COc1ccc(/C=N/NC(=O)Cc2csc(Nc3cccc(C(F)(F)F)c3)n2)cc1C	Tau fluor counter 18µM[quencher], Tau fibril FP inconclusive, Tau fibril ThT inconclusive
Cn1ncc([N+](=O)[O-])c1C(=O)N/N=C/c1cccc([N+](=O)[O-])c1	Coupling enz -35
COc1ccc(S(=O)(=O)Cc2ccc(C(=O)N3CCN(c4ccccn4)CC3)o2)cc1	none
CCN1C(=O)c2cccc3cccc1c23	Sfp PPTase inh 16µM
Cc1ccc(/C=C/C(=O)NCCCN2CCN(CCCNC(=O)/C=C/c3ccc(C)o3)CC2)o1	none
CN(Cc1ccco1)c1ncnc2ccc(-c3cccnc3)cc12	none
CC1CCC(N2CC(=O)N(C3CCCCC3)C(c3ccc(Cl)cc3)C2=O)CC1 (stereo not given)	none (no result: Sfp PPTase inh, Coupling enz)
N#Cc1c(-n2ncnc2-c2ccccc2Cl)sc2c1CCCCC2	Tau fibril ThT inconclusive (no result: Sfp PPTase inh, Coupling enz)
CN(C)c1ccc(C(c2nnnn2C(C)(C)C)N2CCN(C(=O)c3ccco3)CC2)cc1 (stereo not given)	Tau fluor counter inconclusive, Tau fibril ThT 16µM
CC(=O)c1cccc(NC(=O)CSc2ccc(-c3ccco3)nn2)c1	Sfp PPTase inh 20µM (no result: Tau fluor counter, Tau fibril FP, Coupling enz, Tau fibril ThT)
Cc1cc2c(NC(=O)Nc3ccc(F)cc3)cccc2nn1	Tau fibril FP inconclusive, Sfp PPTase inh 35µM, Coupling enz -31, Tau fibril ThT inconclusive
O=C(CSc1nc(Cc2ccccc2)nc2ccccc12)c1ccc2c(c1)OCCO2	Tau fluor counter inconclusive
COc1ccc(C(=O)CCC(=O)Nc2cc(C)ccc2C)cc1	none (no result: Sfp PPTase inh, Coupling enz)
COc1ccc(C2CC(=O)N3CN(Cc4ccco4)CSC3=C2C#N)cc1 (stereo not given)	Tau fibril FP inconclusive, Sfp PPTase inh 1.41µM, Tau fibril ThT 25.1µM
Cc1ccc(CCNC(=O)C23CN(Cc4ccccc4)CC2C(c2ccc([N+](=O)[O-])cc2)=NO3)cc1 (stereo not given)	Tau fibril FP inconclusive, Sfp PPTase inh 10µM
Cc1ccc(Cn2c(CNC(=O)c3cccc(C)c3)nc3ccccc32)cc1	none (no result: Sfp PPTase inh, Coupling enz)
